# From the OligoGym collection
# Target: ZKSCAN4
# Experiment: pooled miR-30 sensor sort-seq; sequence = guide strand
# Conditions: shRNA
# Further: reference of the scale not given here.
row,Sequence,sensor-assay potency score (higher = more potent)
1,TGAGCTGTGACTGAAGACCTTA,0.0781
2,TTTATCACCATGAATCCTCTGA,0.54
3,TTCAATAAGACTTCTATTCCGT,0.355
4,TTTAGGTCCTACAACTTCCAGA,-0.127
5,TTCCACAGTCTTCACATTCATA,-1.13
6,AACCTGGAGAACTCTATCGTGT,-0.756
7,TTCATGCTTGAACAGAGCCTTC,-1.41
8,TACCATTGCATCTTCTCTGCAG,0.382
9,TTGACTGGAGGCAAGTCCCTGC,0.176
10,TTCTGCTTTCTTTGTAACCTGC,-0.00454
11,TAGTCTGTATTTCACCACCAAG,-1.77
12,TGAACTTTGAGCAAAACTCTTT,-0.0856

# Target: ZMAT2
# Experiment: as above
# Conditions: shRNA
row,Sequence,sensor-assay potency score (higher = more potent)
1,TTGGATTCCAAGTCCACCTTGT,0.567
2,TTCTCTGATGTTTCTTTCCATT,-1.41
3,TACCTCTGCAATCTGTGCCCTC,-0.418
4,TTCTCTTTCTTGTACGCTTTGG,-0.566
5,TTTATTGGGAACTCAGGTGGGC,0.402
6,TTTCTTGTACGCTTTGGCCTTT,-0.519
7,TTTCTCTTTCTTGTACGCTTTG,-0.653
8,TTCTTTTCTCTCTCTTCCGTGA,-0.461
9,TTCTTGTTGACCTCAAAACGTT,-0.905
10,TTCCTCAAAATCATAATCCTTC,0.481
11,AAAATCATAATCCTTCTGCTTC,-0.213
